DT40 TDP1 no CPT: qHTS for Inhibitors of human tyrosyl-DNA phosphodiesterase 1 (TDP1): qHTS in cells in absence of CPT; DT40 Tdp1-/- hTDP1 cells, no CPT, ATP luminescence, 48 h; Potency, µM (titrated, usually from 46.2 µM), most hits filed as inhibitors; 420,000 tested, 15% active; note: nearly all actives have a fitted effect of over 55% in size
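Growth of hTDP1-complemented DT40 Tdp1-knockout cells is measured by ATP luminescence after at least 48 hr compound exposure at 37 °C, with DMSO substituting for the 20 nM CPT used in the parallel screen.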
IL1B secr inh: inhibitors of inflammasome signaling (IL-1 beta secretion); THP-1 LPS/ATP IL-1B secretion, AlphaLISA, 16 h; active compounds read low; 360,000 tested, 4.7% active; activity change, % at 57.5 µM; AID 743279; in the data active = activity change below about -50%; inconclusive = mostly about -30% to -49%
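Secreted IL-1B measured by AlphaLISA bead assay after 16 h compound exposure of THP-1 cells; compounds (final up to 57.5 uM) added 1 h before LPS (250 ng/mL) and ATP (1.25 mM) stimulation; lower signal means less secretion.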
TGFb inhibitor: TGF-b pathway inhibition; HepG2 CAGA-GFP TGF-b/SMAD3 reporter, GFP fluorescence, 18 h; TGF-beta stimulated, 500 pg/mL final; Potency, µM (series often up to 46.1 µM), usual class: inhibitors; 410,000 tested, 1.2% active; note: nearly all actives have a fitted effect of over 65% in size
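Smad-responsive CAGA-GFP expression was quantified in HEPG2 cells exposed to compounds and 500 pg/mL final TGF-beta for 18 h at 37 degrees C; unstimulated wells defined full inhibition.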
TDP1 cell CPT: growth inhibition of DT40 Tdp1-/-;hTDP1 cells with camptothecin (screen for TDP1 inhibitors); Potency, µM (titrated, usually from 46.2 µM), actives largely listed as inhibitors; 420,000 tested, 12% active; AID 686979; chicken DT40 Tdp1-/-;hTDP1 cells + 20 nM CPT, ATP luminescence, 48 h; note: nearly all actives have a fitted effect of over 55% in size
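Chicken DT40 Tdp1-/- cells stably complemented with human TDP1 were seeded at 400 cells/well in medium containing 20 nM camptothecin, exposed to pin-transferred compounds, and grown at 37 °C for at least 48 hr. Viability was read as ATP luminescence.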
TDP1 block: TDP1 (human) enzyme inhibition. Q9NUW8. recombinant TDP1, AlphaScreen DNA substrate cleavage. 350,000 tested, 0.28% active. Potency, µM (doses to about 130 µM), most hits filed as inhibitors; note: nearly all actives have a fitted effect of over 40% in size
Target sequence (Q9NUW8 whole entry, looked up): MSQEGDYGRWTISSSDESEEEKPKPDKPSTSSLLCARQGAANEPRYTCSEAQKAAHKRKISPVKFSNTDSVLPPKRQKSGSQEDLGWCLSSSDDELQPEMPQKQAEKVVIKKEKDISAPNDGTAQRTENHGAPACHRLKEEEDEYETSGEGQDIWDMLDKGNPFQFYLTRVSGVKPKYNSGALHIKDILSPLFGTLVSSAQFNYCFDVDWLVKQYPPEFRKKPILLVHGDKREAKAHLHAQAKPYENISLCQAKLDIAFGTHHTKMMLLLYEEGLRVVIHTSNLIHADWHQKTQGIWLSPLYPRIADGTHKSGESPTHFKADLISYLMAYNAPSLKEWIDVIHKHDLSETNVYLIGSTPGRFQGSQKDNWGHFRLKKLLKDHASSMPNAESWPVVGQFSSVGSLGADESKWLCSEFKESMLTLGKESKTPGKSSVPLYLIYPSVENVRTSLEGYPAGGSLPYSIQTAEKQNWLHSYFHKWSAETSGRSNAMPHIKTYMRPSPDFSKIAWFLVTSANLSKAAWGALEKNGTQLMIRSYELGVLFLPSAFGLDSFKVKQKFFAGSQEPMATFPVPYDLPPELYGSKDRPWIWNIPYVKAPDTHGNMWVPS
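Enzyme-compound mixtures sat 15 min at room temperature, followed by a 5 min reaction with 15 nM final substrate and 10 min with AlphaScreen beads. Recombinant human Tdp1 was used at 1 nM final.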
HepG2 tox: HepG2 cytotoxicity, counter-screen for TGF-b inhibitors; HepG2 CAGA-GFP viability, ATP luminescence, 18 h; Potency, µM (highest dose often 46.1 µM), actives largely listed as cytotoxic; 410,000 tested, 0.76% active; AID 588856
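HepG2 CAGA-GFP cells (1000/well, DMEM with 1% FBS) received compound, then TGF-beta at 500 pg/mL final, and were incubated 18 hours at 37 degrees C. Viability was read by CellTiter-Glo luminescence. Media-only wells were set as complete cell-killing and DMSO as no toxicity.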
A number is an active result; 0 = inactive; ? = inconclusive; - = not tested or not shown; ! = repeats disagree; [ ] = dose if it differs, or a comment. Only some compounds are listed: those with a hit (about 18% of all), similar ones and a draw of the others. Unless noted, calls come from the whole dose curve; as a rule, active = well fitted curve in the direction sought with a large enough effect; inconclusive = small, poorly fitted or top-dose-only effect, or another doubt; inactive = no such curve, though single readings can be large; an effect the other way counts as inactive or inconclusive.

SMILES | DT40 TDP1 no CPT | IL1B secr inh | TGFb inhibitor | TDP1 cell CPT | TDP1 block | HepG2 tox
COC(=O)C1=C(c2ccc(OCc3ccccc3)cc2)C[C@@H]2CC[C@H]1N2C(=O)NCc1cccc(C(F)(F)F)c1 | 20.6µM | 0 | 0 | 20.6µM | 0 | 0
CCCCCOc1ccc(C)cc1CN(CCCl)CCCl | 16µM | - | ? | 16µM | 0 | 0
CC(C)c1ccc(OCC(=O)N2CCN(CCc3ccncc3)CC2)cc1 | 0 | - | 0 | 0 | 0 | 0
CN1C(=O)CCS(=O)(=O)[C@@H]1c1ccc(Cl)cc1 | - | - | - | - | 0 | -
NCc1ccccc1Sc1ccccc1CO | ? | - | - | ? | 0 | -
CCCCC[C@@H]1CCCCC[C@H](O)C[C@H](O)[C@@H](O)/C=C/C(=O)O1 | ? | 0 | - | ? | - | -
COC1C(O)C(C)O[C@@H](OC2CC[C@@]3(C)C4CC[C@]5(C)C(C6=CC(=O)OC6)CC[C@@]5(O)C4CC[C@@H]3C2)C1O (stereo partly specified) | 0.651µM | - | - | 1.03µM | 0 | -
CCOc1ccc(CCNC(=O)c2ccc(CS(=O)(=O)c3ccccc3C)o2)cc1OCC | 15µM | - | 0 | ? | 0 | 0
COC(=O)C1=C(c2ccccc2)C[C@@H]2CC[C@H]1N2C(=O)NC1CC1 | - | 0 | 0 | 0 | - | 0
CC(CCC(=O)O)C1CCC2C3C(=O)CC4CC(=O)CC[C@@]4(C)C3CC(=O)[C@]12C (stereo partly specified) | 0 | - | - | 0 | 0 | -
O=C(Nc1cccc(Cl)c1)OCC#CCN1CCCC1 | ? | 0 | 0 | ? | - | 0
NC1(c2ccccc2)CCCCC1 | ? | - | - | 0 | - | -
CC1/C=C/C=C/CC/C=C/C=C/C=C/C=C/C(OC2OC(C)C(O)C(N)C2O)CC2O[C@](O)(CC(O)C(O)CCC(O)CC(O)CC(O)CC(=O)OC(C)C(C)C1O)CC(O)C2C(=O)O (stereo partly specified) | 0 | - | - | 0 | 0 | -
COC(=O)C1=C(c2ccccc2OCc2ccccc2)C[C@@H]2CC[C@H]1N2C(=O)NCc1ccc(C(F)(F)F)cc1 | ? | ? | 0 | ? | 0 | 0
CN1CCCC1c1cccnc1 (stereo unspecified) | 0 | 0 | 0 | 0 | 0 | 0
CCCCn1c(=O)c(C(=O)Nc2ccsc2C(=O)OC)c(O)c2ccccc21 | 5.2µM | 0 | 0 | 21µM | 0 | 0
O=[N+]([O-])c1ccc(CNCCc2ccccc2)cc1 | ? | 0 | 0 | 0 | - | 0
O=c1[nH]c(=S)n(C2CC2)c(O)c1/C=N/Nc1cccc2ccccc12 | ? | 0 | 0 | 16µM | 0 | 0
CN(C)P(=O)(NC(=O)c1cccn1C)N(C)C | 0 | 0 | ? | 0 | 0 | 0
CCOP(=O)(OCC)/C(C#N)=C/c1ccc(-c2ccc(F)cc2F)o1 | ? | ? | 0 | 14.6µM | 0 | 0
CN(CC1COc2ccccc2O1)c1nc(-c2cccnc2)nc2ccccc12 (stereo unspecified) | 23.1µM | ? | ? | 20.6µM | 0 | 5.01µM
C[C@H](CO)N1C[C@H](C)[C@@H](CN(C)S(=O)(=O)c2cccs2)Oc2ccc(NC(=O)Nc3ccc4c(c3)OCO4)cc2C1=O | 18µM | ? | 0 | 21µM | 0 | 0
COP(=S)(OC)Oc1nc(Cl)c(Cl)cc1Cl | - | - | - | - | 0 | -
CCC(C(=O)Nc1ccccc1C(=O)OC)n1nc(C)c2c(C)n(-c3ccc(C)cc3)nc2c1=O (stereo unspecified) | 12µM | - | 11µM | 7.3µM | 0 | 0
COP(=O)(OC)C1(O)C(=O)Nc2ccc(Br)cc21 (stereo unspecified) | ? | 0 | 0 | 16µM | 0 | 0
SMILES | DT40 TDP1 no CPT | IL1B secr inh | TGFb inhibitor | TDP1 cell CPT | TDP1 block | HepG2 tox
COc1c2c(c(CC=C(C)C)c3oc(=O)c(-c4ccc(O)cc4)c(O)c13)OC(C)(C)C=C2 | 0 | - | - | 0 | 0 | -
NC(=O)O | - | - | - | - | 0 | -
Cc1ccc(C(O)(c2ccc(C)c(C)c2)C2CN3CCC2CC3)cc1C (stereo unspecified) | 2.3µM | -86 | ? | 3.7µM | - | 0
CC(C)CN1CC[C@@]2(CCCN(C(=O)Oc3ccccc3)C2)C1 | 0 | - | - | 0 | - | -
COC(=O)C1=C(c2ccc(F)cc2OCc2ccccc2)C[C@@H]2CC[C@H]1N2C(=O)NCC1CC1 | 8.2µM | 0 | 0 | 7.31µM | 0 | 0
COCc1cc(C)c(C#N)c(=S)[nH]1 | 0.82µM | 0 | 0 | 1.2µM | 0 | 0
NCCc1ccc(OCc2ccccc2)c(OCc2ccccc2)c1 | 11.6µM | -81.9 | ? | 16.4µM | 0 | 0
COC(=O)C1=C(c2ccc3ccccc3c2)C[C@@H]2CC[C@H]1N2C(=O)NC(C)C | 18µM | 0 | 0 | ? | 0 | 0
Cc1ccccc1C(O)(Cc1ccccc1)C1CN2CCC1CC2 (stereo unspecified) | 18µM | ? | 0 | 18µM | 0 | 0
CCCCn1c(=O)c(C(=O)Nc2ccccc2N)c(O)c2ccccc21 | 23µM | 0 | 0 | ? | 0 | 0
CC(C)c1c(C(=O)NC(c2cccnc2)C(F)(F)F)cnn1-c1nccc(-c2cccs2)n1 (stereo unspecified) | 13µM | - | - | ? | - | -
CCOc1ccc(S(=O)(=O)NCCc2sc3nc(-c4ccc(C)cc4)nn3c2C)cc1 | ? | - | 14.1µM | ? | 0 | 0
CN(C(=O)CCN1C(=O)/C(=C/c2ccc(F)cc2)SC1=S)C1CCS(=O)(=O)C1 (stereo unspecified) | 21µM | 0 | 0 | 21µM | - | 0
CC1CC(C)CC(C)C(O)C(C#N)=CC=CCC(C2CCCC2C(=O)O)OC(=O)CC(O)C(C)C1 (stereo unspecified) | 0.1µM | -103 | ? | 0.0082µM | - | 0
O=[N+]([O-])c1cc(Cl)c(O)c(-[n+]2c(-c3ccccc3)cc(-c3ccccc3)cc2-c2ccccc2)c1 | 8.2µM | 0 | ? | 13µM | - | 0
N#CC(C#N)=Cc1ccc(O)c(O)c1 | 19µM! | 0 | 0 | 21µM! | 0 | 0
CCCCCn1c(=O)c(C(=O)Nc2ccccc2N)c(O)c2ccccc21 | 21µM | 0 | 0 | ? | - | 0
CCCC[N+](=O)[O-] | - | - | - | - | 0 | -
CCCN[C@@H]1CCc2c(OC)cccc2[C@@H]1C | 0 | - | - | 0 | 0 | -
CCCC(C)C1(CC)C(=O)NC(=S)NC1=O (stereo unspecified) | - | - | - | - | 0 | -
CCC(=O)O[C@](Cc1ccccc1)(c1ccccc1)[C@H](C)CN(C)C | 38.2µM | - | - | 42.8µM | - | -
Cc1c(CCNS(=O)(=O)c2ccccc2)sc2nc(-c3ccc(Cl)cc3)nn12 | 9.2µM | - | 12.6µM | 7.31µM | 0 | 0
C=CCc1c(C)[nH]c(=S)c(C#N)c1C | ? | 0 | 0 | ? | 0 | 0

Screening results deposited in PubChem BioAssay by National Center for Advancing Translational Sciences (NCATS).
